KB-V1 cytotox: KB-V1 MDR subline cytotoxicity | KB-V1 MDR cells viability, CellTiter-Glo, 72 h | Potency, µM (highest dose often 46.1 µM), most hits filed as cytotoxic | hit rate 3.4% among 400,000 | AID 1347076; note: nearly all actives have a fitted effect of over 60% in size
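Compound-treated KB-V1 multidrug-resistant cells, 72 h, 37 degrees C; viability by CellTiter-Glo. Fitted qHTS curves give the values.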
MCF10A rereplic: DNA re-replication induction in MCF 10a cells | MCF 10A DNA re-replication, Hoechst nuclear intensity, 48 h | Potency, µM (series often up to 46.1 µM), actives largely listed as activators | hit rate 2.9% among 350,000; note: nearly all actives have a fitted effect of over 50% in size
KB-3-1 cytotox: KB-3-1 parental cell cytotoxicity. KB-3-1 viability, CellTiter-Glo ATP luminescence, 72 h. Potency, µM (doses to about 46.1 µM), actives largely listed as cytotoxic. hit rate 1.4% among 400,000. AID 1347075; note: nearly all actives have a fitted effect of over 60% in size
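Cytotoxicity measured as CellTiter-Glo luminescence after 72 h at 37 C. Compound titrations were pinned onto drug-naive KB-3-1 parental adenocarcinoma cells grown in DMEM with 10% FBS, and normalized data fitted to concentration-response curves.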
TSG101-PTAP inh: blocks PTAP/TSG101 interaction to inhibit HIV-1 budding; Fluorescence polarization, FITC-PTAP peptide / Tsg101 binding; Q99816; Potency, µM (highest dose often 115 µM), actives largely listed as inhibitors; 340,000 tested, under 10 active; active = well fitted inhibition curve with a large enough effect in the main read-out, with a control signal flat, not every such curve was filed as active; inconclusive = small, poorly fitted or top-dose-only effect, or effect the other way, or a change in a side signal; inactive = no such curve, though single readings can be large or run the other way
Target sequence (Q99816 whole entry, looked up): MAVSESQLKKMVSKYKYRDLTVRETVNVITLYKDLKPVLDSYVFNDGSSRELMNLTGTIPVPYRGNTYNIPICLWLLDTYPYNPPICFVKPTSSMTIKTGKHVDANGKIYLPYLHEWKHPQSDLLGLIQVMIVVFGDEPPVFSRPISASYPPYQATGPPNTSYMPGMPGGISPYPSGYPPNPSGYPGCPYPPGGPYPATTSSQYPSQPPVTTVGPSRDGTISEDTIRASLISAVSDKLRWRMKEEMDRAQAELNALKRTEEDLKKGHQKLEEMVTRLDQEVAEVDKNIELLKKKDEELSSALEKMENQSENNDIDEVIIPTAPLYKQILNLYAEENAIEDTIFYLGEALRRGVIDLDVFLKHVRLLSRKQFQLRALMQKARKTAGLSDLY
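Tsg101 binding domain (10 uM final) was mixed with compound and a FITC-labeled PTAP peptide (50 nM final) in HEPES pH 7.5 buffer with NaCl, Tween 20, EDTA and TCEP; fluorescence polarization was read after 20 min at r.t.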
RGS4 inh: inhibitors of human regulator of G protein signaling 4; P49798; Potency, µM (series often up to 114 µM), usual class: inhibitors; AID 504845; Transcreener GDP fluorescence polarization, RGS4-accelerated GTP hydrolysis; hit rate 0.039% among 390,000; note: nearly all actives have a fitted effect of over 75% in size
Target sequence (P49798 whole entry, looked up): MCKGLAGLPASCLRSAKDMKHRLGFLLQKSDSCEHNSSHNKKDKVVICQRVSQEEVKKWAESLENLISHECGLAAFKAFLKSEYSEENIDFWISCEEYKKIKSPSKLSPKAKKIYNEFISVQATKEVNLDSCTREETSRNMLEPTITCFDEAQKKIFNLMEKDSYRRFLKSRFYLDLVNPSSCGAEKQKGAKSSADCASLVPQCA
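MLSMR compounds (23 nl, pin-transferred) preincubated 10 min at room temperature with a 500nM (2x) first reagent, then RGS4 at 900nM (2x) plus Transcreener GDP mix added; fluorescence polarization (620/688 nm) read before and after 90 min at 30 °C.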
SW480 rereplic: induces DNA re-replication in SW480 colon adenocarcinoma cells; SW480 DNA re-replication, Hoechst DNA content imaging, 48 h; Potency, µM (doses to about 46.1 µM), most hits filed as activators; hit rate 1.8% among 340,000; note: nearly all actives have a fitted effect of over 55% in size
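Compounds, transferred as 23 nL by pin tool, were incubated with cells for 48 hr; DNA content per nucleus was then quantified by Hoechst staining and fluorescence plate imaging.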
Numbers stand for hits; i = inactive; ? = inconclusive; nt = no result shown; [ ] = remark or other dose. The list is not random: actives were taken first. Their share in the collection is about 6.6%. Unless noted, calls come from the whole dose curve; as a rule, active = well fitted curve in the direction sought with a large enough effect; inconclusive = small, poorly fitted or top-dose-only effect, or another doubt; inactive = no such curve, though single readings can be large; an effect the other way counts as inactive or inconclusive.

SMILES	KB-V1 cytotox	MCF10A rereplic	KB-3-1 cytotox	TSG101-PTAP inh	RGS4 inh	SW480 rereplic
CN1C(=O)/C(=C\c2ccccc2F)Sc2ccc(C(=O)NC3CCN(Cc4ccccc4)CC3)cc21	i	?	?	i	i	21µM
CCCOc1ccc(C(=O)Nc2ccc(-c3cc4ccccc4oc3=O)c(C)c2)cc1	?	nt	10µM	nt	i	nt
Cc1ccc(N2CCN(C(=O)c3nn(C)c4c3CSc3ccccc3-4)CC2C)cc1 (configuration not stated)	nt	nt	nt	nt	i	nt
C=CCn1c(COc2ccccc2)nnc1SCC(=O)Nc1ccc2c(c1)OCCO2	i	i	i	i	i	i
O=C(Nc1cccn(Cc2ccc(F)cc2)c1=O)NC1CCCCC1	i	i	i	i	i	i
Cc1cccc(Nc2nnc(SCC(=O)NC(=O)Nc3ccc4c(c3)OCCO4)s2)c1	?	23µM	?	i	i	?
CCOC(=O)C[C@H]1c2ccc(C(F)(F)F)cc2S(=O)(=O)N1Cc1ccccc1	?	i	i	i	i	i
CC1(C)[C@@H]2CC[C@@]1(C)C(=O)C2	nt	i	nt	nt	i	i
CN(Cc1ccccc1)C(=O)c1ccc(CSc2nc3cccnc3n2Cc2ccccc2)cc1	i	nt	i	nt	i	nt
C(=C\c1ccco1)/c1ccc2ccccc2n1	i	18µM	i	i	?	i
O=C(CNc1cccc(C(F)(F)F)c1)N/N=C/c1cccc(Br)c1	i	21µM	i	i	i	i
CC1CN(C(=O)N2CCC(C(=O)N3CCN(c4ccccc4)CC3)CC2)c2cc(Cl)ccc2O1 (configuration not stated)	i	nt	i	nt	i	nt
CCC(C)OC(=O)C[N+](C)(C)CCOC1CC2CCC1(C)C2(C)C (configuration not stated)	i	?	21µM	i	i	i
CC(I)CCC(C)[n+]1cccc(I)c1 (configuration not stated)	?	nt	i	nt	nt	nt
CCOC(=O)C1=CCN(S(=O)(=O)c2ccccc2C)C1c1cccc(Cl)c1 (configuration not stated)	21µM	nt	?	nt	nt	nt
Cn1c(=O)c(C(=O)COC(=O)c2cc(C3CC3)nc3ccccc23)c(N)n(Cc2ccccc2)c1=O	?	?	i	i	i	i
COc1ccc2c(C)cc(SCC#N)nc2c1	i	?	i	i	i	i
O=C(NCC(c1cccs1)N1CCOCC1)c1cc(-c2ccc(F)cc2)nc2ccccc12 (configuration not stated)	21µM	i	i	i	i	i
Cc1ccccc1-n1c(SCC(=O)N/N=C/c2c(C)nn(-c3ccccc3)c2C)nc2ccccc2c1=O	5.8µM	?	i	i	i	i
CCOc1ccc(S(=O)(=O)Nc2cccc(C(=O)N3CCN(c4ccccc4O)CC3)c2)cc1	21µM	?	i	i	i	i
CC(C)CCNC(=O)c1cnc2sc(N3CCCCC3)nn2c1=O	i	nt	i	nt	i	nt
CCCC(=O)Nc1ccc2nn(-c3ccc(CC)cc3)nc2c1	i	nt	i	nt	i	nt
O=C(O)c1cccc(CN2C(=O)SC(Nc3ccccc3)C2=O)c1 (configuration not stated)	i	23µM	i	i	i	i
COc1ccc(N(C)C(=O)CCn2cnc3onc(-c4ccc(F)cc4)c3c2=O)c(OC)c1	?	nt	i	nt	i	nt
Cc1cccc(C)c1NC(=O)CN(CC(=O)O)CC(=O)O	nt	i	nt	nt	nt	i
SMILES	KB-V1 cytotox	MCF10A rereplic	KB-3-1 cytotox	TSG101-PTAP inh	RGS4 inh	SW480 rereplic
Cc1ccc(Cl)cc1Nc1nn2c(=O)c3ccc(C(=O)NCc4ccc(F)cc4)cc3nc2s1	i	nt	i	nt	i	nt
CCSC1=C(C#N)C(c2cccs2)C(C(=O)OC)=C(C)N1 (configuration not stated)	21µM	i	i	i	i	i
C/C(CC(=O)Nc1ccccn1)=N\NC(=O)c1ccccc1O	i	i	?	i	i	1.3µM
COC(=O)c1ccc(NC(=O)c2cc(-c3ccncc3)nc3ccccc23)cc1	i	i	23µM	i	i	i
Cc1ccc(-n2[nH]c(C)c(/C=N/NC(=O)c3ccc(O)cc3O)c2=O)cc1	i	i	i	i	i	8.2µM
O=C(Nc1ccc(NC(=O)c2cccs2)cc1)c1cccs1	i	i	i	i	i	i
CC(=O)N(c1ccc(Cl)cc1)C1SC(=O)N(c2ccccc2)C1=O (configuration not stated)	nt	nt	nt	nt	i	nt
N#C/C(=C\c1cccnc1)c1nc2ccccc2[nH]1	23µM	?	?	i	i	?
Cn1c(COc2ccccc2O)[n+](C)c2ccccc21	i	i	i	i	i	i
Cc1ccc(NC(=O)CN2C(=O)CC(c3ccc(C)c(C)c3)=Nc3ccccc32)cc1	i	nt	i	nt	i	nt
COc1ccc(NS(=O)(=O)c2cc(NC(=O)COc3ccc(OC)cc3)ccc2N2CCOCC2)cc1	2.3µM	i	i	i	i	i
O=C(COC(=O)C1CC1)NCCc1ccc(Cl)cc1	i	i	i	i	i	3.7µM
CCOC(=O)/C=c1\s/c(=C\c2ccc(C(F)(F)F)cc2)c(=O)n1CC(=O)NCc1ccco1	i	23.1µM	i	i	?	2.31µM
COc1ccc(C)cc1S(=O)(=O)n1cnc(C)c1	i	i	i	i	i	i
NC(=O)COC(=O)c1ccccc1Nc1ccc(SC(F)F)cc1	i	23µM	i	i	i	i
O=C(Nc1ccccc1C(=O)NCC1CCCO1)c1ccc(Cl)cc1Cl (configuration not stated)	6.5µM	i	i	i	i	i
Cc1ccc(-c2nc3ccccc3n3nnnc23)cc1	?	i	i	i	i	i
Cc1ccc2[nH]c(=O)c(CN(Cc3ccc4c(c3)OCO4)Cc3nnnn3C3CCCC3)cc2c1	18µM	?	i	i	i	?
CCc1ccc(NC(=O)C(NS(=O)(=O)c2cccs2)C(C)C)cc1 (configuration not stated)	i	nt	i	nt	i	nt
Cn1c(Oc2ccccc2)nc2c1c(=O)n(Cc1ccc(Cl)cc1Cl)c(=O)n2C	i	nt	i	nt	i	nt
COc1ccc2c(c1)c(C(=O)N/N=C/c1ccc(O)c(O)c1)c(C)n2C	i	i	i	i	i	i
O=C(/C=C/c1ccc([N+](=O)[O-])o1)Nc1cccc([S+](=O)([O-])Nc2ccccc2F)c1	i	nt	i	nt	nt	nt
Cc1nc(N2CCCCC2)c2c(-c3cccs3)csc2n1	i	20.6µM	i	i	i	i
CN(c1ccccc1)c1ccc(/C=C(\C#N)c2nnc3n2CCCCC3)cc1[N+](=O)[O-]	10µM	?	?	i	i	i
COc1cccc2c1C(=O)/C(=C\c1ccc(N(C)C)cc1)C2	?	nt	i	nt	nt	nt
O=[N+]([O-])c1cc(CN2CCCC2)c2cccnc2c1O	5.8µM	i	?	i	?	i
CCn1c(COc2ccc(=O)n(-c3ccccc3)n2)nnc1SCc1cccc(OC)c1	16µM	i	i	i	i	i

High-throughput results deposited in PubChem BioAssay by National Center for Advancing Translational Sciences (NCATS).
